# According to PubChem BioAssay (EPA / NIEHS):
# Calls of active or inactive are those of the source. Rule for the calls: active = hit-call score of the fitted dose curve at least 0.9, where 1 is the maximum; inactive = score below 0.9.
# Target: Transcription factor E2F1 (Homo sapiens) (UniProt Q01094)
# Test: ATG_E2F_CIS: Attagene CIS-FACTORIAL HepG2 Assay for human E2F Transcription Factor 1 (AID 2282935)
# Settings: HepG2 Attagene cis-reporter, E2F reporter RNA transcripts; actives raise or lower the signal
# Protocol: ATG_CIS is a cell-based, multiplexed-readout assay that uses HepG2, a human liver cell line, with measurements taken at 24 hours after chemical dosing in a 24-well plate.ATG_E2F_CIS is one of 52 assay component(s) measured or calculated from the ATG_CIS assay. It is designed to make measurements of mRNA induction, a form of inducible reporter, as detected with fluorescence intensity signals by Reverse transcription polymerase chain reaction (RT-PCR) and Capillary electrophoresis technology.Data from the assay component ATG_E2F_CIS was analyzed into 1 assay endpoint. This assay endpoint, ATG_E2F_CIS, was analyzed with bidirectional fitting relative to DMSO as the negative control and baseline of activity. Using a type of inducible reporter, measures of mRNA for gain or loss-of-signal activity can be used to understand the reporter gene at the transcription factor-level as they relate to the gene E2F1. Furthermore, this assay endpoint can be referred to as a primary readout, because this assay has produced multiple assay endpoints where this one serves a reporter gene function. To generalize the intended target to other relatable targets, this assay endpoint is annotated to the dna binding intended target family, where the subfamily is E2F transcription factor.
# Human liver HepG2 cells are transiently transfected with multiple reporter transcription units (MRTUs) in 6-well plates using FuGene 6 reagent (Roche; 3 ml FuGene/1 mg DNA). The MRTU constructs are regulated by a cis-regulating element (promoter). […] A major difference between the CIS and TRANS system is that in CIS activities of endogenous TFs are measured, whereas the TRANS assay evaluates changes in activities of exogenous, chimeric NR-Gal4 proteins. […] At the end of 24 hour incubation, total RNA was isolated using TriZol reagent (Invitrogen). The isolated RNA is then reverse-transcribed using oligo(dT) primer and Mo-MLV reverse transcriptase (Invitrogen) with DNAse I (Ambion) treatment for 30 min. The one-tenth of the produced cDNA was amplified by PCR using Taq DNA polymerase (Invitrogen) and two reporter sequence-specific primers. The PCR products were fluorescently labeled by primer extension with 6-arboxyfluorescein (6-FAM) 5'-labeled reporter sequence-specific primer (2 min at 95 C, 20 s at 68 C and 10 min at 72 C) and these products were digested with 5U of HpaI (New England Biolabs) for 2h at 37 C. The fragments were purified using Qiaquick PCR columns (Qiagen), analyzed on an ABI 3130xL genetic analyzer (Applied Biosystems) with peak positions identified by using a set of X-rhodamine (ROX)-labeled MapMarker1000 molecular weight standards (BioVentures). The raw capillary electrophoresis data was processed using Attagraph software (Attagene).
# Transcription factor E2F1 (Homo sapiens), sequence (Q01094 whole entry, looked up): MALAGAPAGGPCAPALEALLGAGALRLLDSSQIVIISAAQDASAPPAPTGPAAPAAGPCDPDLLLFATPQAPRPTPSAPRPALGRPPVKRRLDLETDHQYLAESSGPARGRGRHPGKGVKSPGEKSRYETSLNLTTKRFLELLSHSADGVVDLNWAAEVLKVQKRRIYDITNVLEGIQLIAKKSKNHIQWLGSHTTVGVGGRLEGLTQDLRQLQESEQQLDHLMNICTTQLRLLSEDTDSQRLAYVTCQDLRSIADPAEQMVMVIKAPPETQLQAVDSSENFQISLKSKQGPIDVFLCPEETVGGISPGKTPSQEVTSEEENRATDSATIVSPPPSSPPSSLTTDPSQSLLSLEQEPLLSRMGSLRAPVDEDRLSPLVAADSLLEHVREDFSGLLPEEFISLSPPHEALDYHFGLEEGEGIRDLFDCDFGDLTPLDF
row,Structure (SMILES),outcome
1,CNC(=O)Oc1cccc2ccccc12,inactive
2,COCC(=O)N(c1c(C)cccc1C)C(C)C(=O)OC (stereo not given),inactive
3,CCOP(=O)(OCC)Oc1nc(Cl)c(Cl)cc1Cl,inactive
4,COCC(C)N(C(=O)CCl)c1c(C)csc1C (stereo not given),inactive
5,CC1(C)C(C(=O)OC(C#N)c2cccc(Oc3ccccc3)c2)C1(C)C (stereo not given),inactive
6,OC(c1ccc(Cl)cc1)(c1ccc(Cl)cc1)C(Cl)(Cl)Cl,inactive
7,Clc1nc(Cl)nc(Nc2ccccc2Cl)n1,inactive
8,COC(=O)NS(=O)(=O)c1ccc(N)cc1,inactive
9,CC1(C)C(C=C(Cl)Cl)C1C(=O)OC(C#N)c1cccc(Oc2ccccc2)c1 (stereo not given),inactive
10,CC(C)Oc1cccc(NC(=O)c2ccccc2C(F)(F)F)c1,inactive
11,CCOP(=S)(OCC)Oc1nc(Cl)n(C(C)C)n1,inactive
12,O=C1C2CC=CCC2C(=O)N1SC(Cl)(Cl)Cl (stereo not given),inactive
13,CC(C)=CC1C(C(=O)OCc2coc(Cc3ccccc3)c2)C1(C)C (stereo not given),inactive
14,CCCCOCN(C(=O)CCl)c1c(CC)cccc1CC,inactive
15,COc1cc(OC)nc(NC(=O)NS(=O)(=O)c2ncccc2OCC(F)(F)F)n1,inactive
16,Cc1cnc(C2=NC(C)(C(C)C)C(=O)N2)c(C(=O)O)c1 (stereo not given),inactive
17,O=C(Nc1ccccc1-c1ccc(Cl)cc1)c1cccnc1Cl,inactive
18,Nc1cnn(-c2ccccc2)c(=O)c1Cl,inactive
19,CC(C)N1C(=O)N(c2ccccc2)CSC1=NC(C)(C)C,inactive
20,COC(=O)N(C(=O)N1CO[C@@]2(C(=O)OC)Cc3cc(Cl)ccc3C2=N1)c1ccc(OC(F)(F)F)cc1,inactive

row,Structure (SMILES),outcome
1,CS(=O)(=O)c1cc(C(F)(F)F)ccc1C(=O)c1cnoc1C1CC1,inactive
2,Cn1c(-c2ccccc2)cc(-c2ccccc2)[n+]1C,inactive
3,CSC(=O)c1c(C(F)F)nc(C(F)(F)F)c(C(=O)SC)c1CC(C)C,inactive
4,CCC(C)n1c(=O)[nH]c(C)c(Br)c1=O (stereo not given),inactive
5,Clc1cccc(C(Cl)(Cl)Cl)n1,inactive
6,CCOc1nc(C(Cl)(Cl)Cl)ns1,inactive
7,CCSC(=O)N1CCCCCC1,inactive
8,COP(=S)(OC)Oc1ccc([N+](=O)[O-])c(C)c1,inactive
9,O=c1n(Cl)c(=O)n(Cl)c(=O)n1Cl,inactive
10,CCCN(CC)CC1COC2(CCC(C(C)(C)C)CC2)O1 (stereo not given),inactive
11,Cc1nc(N(C)C)nc(OC(=O)N(C)C)c1C,inactive
12,CN/C(=N\[N+](=O)[O-])NCc1cnc(Cl)s1,inactive
13,Nc1c(Cl)c(F)nc(OCC(=O)O)c1Cl,inactive
14,CO/N=C(/C1=NOCCO1)c1ccccc1Oc1ncnc(Oc2ccccc2Cl)c1F,inactive
15,CCCCC(O)(Cn1cncn1)c1ccc(Cl)cc1Cl (stereo not given),inactive
16,CCCC(=NOCC)C1=C(O)CC(CC(C)SCC)CC1=O (stereo not given),inactive
17,COC(=O)c1c(C(F)F)nc(C(F)(F)F)c(C2=NCCS2)c1CC(C)C,inactive
18,N#Cc1c(Cl)cccc1Cl,inactive
19,N#CN=C1SCCN1Cc1ccc(Cl)nc1,inactive
20,C=C(C)CN(CC)c1c([N+](=O)[O-])cc(C(F)(F)F)cc1[N+](=O)[O-],inactive
